Here are results for 68 compounds from PubChem BioAssay AID504832 (National Center for Advancing Translational Sciences (NCATS), 2011).

In all, about 310,000 compounds went through this assay and about 18,000 (5.8%) were called active. Entries that show only a call come without a potency. About 22% were inconclusive and are not listed. Calls follow the shape of the dose curve; as a rule, active = well fitted inhibition curve with a large enough effect; inconclusive = small, poorly fitted or top-dose-only effect, or another doubt; inactive = no such curve, though single readings can be large or run the other way. For the sample, actives were picked, then their nearest neighbours and some compounds at random.
Potency is read from the fitted curve at half-maximal effect.

This test is described as follows: Primary qHTS for delayed death inhibitors of the malarial parasite plastid, 48 hour incubation. To be noted: P. falciparum luciferase growth in erythrocytes; series mostly up to 28.7 µM. The method, boiled down: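 Parasite viability was followed by luminescence of a genomically integrated firefly luciferase. Cultures held 0.1% parasitemia at 2% hematocrit (final), incubated under 5% CO2 at 37 C.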
As for `COc1cccc(NS(=O)(=O)c2ccc(-c3coc(C)n3)cc2)c1`, the Potency entry was “inactive”. As to `O=C(CN1CCN(S(=O)(=O)/C=C/c2ccccc2)CC1)Nc1ccc(N2CCOCC2)cc1`, the Potency result was “inactive”.

Take `CC1CN(C(=O)CCC(=O)NC2CCN(Cc3ccccc3)CC2)c2ccccc2O1` (stereo not drawn): the Potency entry was “inactive”. `COc1ccc(Cl)cc1NC(=O)C1CC(=O)N(c2ccc(F)cc2)C1` (stereo not drawn): the Potency entry was “inactive”. Turning to `CC1(C)Cc2cccc(OCC(=O)NCc3ccccc3)c2O1`, the Potency entry is “inactive”.

`COc1cccc(-c2ccc3c(c2)S(=O)(=O)c2cccc(C(=O)O)c2C3=O)c1OC`: the Potency result was “inactive”.

As to `CC(=C1C(=O)c2ccccc2C1=O)N1CCN(c2ccccn2)CC1`, the Potency entry is “inactive”. As for `CC(C)n1c(C(O)c2ccccc2)nc2ccccc21` (stereo not drawn), the Potency entry is “inactive”. As for `O=c1c(-c2ccc3c(c2)OCCO3)c(C(F)(F)F)oc2cc(O)cc(O)c12`, the Potency result is “inactive”. `CCOC(=O)c1c(C)[nH]c(C)c1S(=O)(=O)N(C)CC(=O)Nc1ccccc1C`: the Potency entry is “inactive”. With `COC(=O)c1ccc(-c2c(-c3ccccc3)ncc3cc(OC)c(OC)cc23)cc1`, the Potency entry was “inactive”. As for `O=C(CCc1nnc(Cc2ccc3c(c2)OCO3)o1)NCCc1ccccc1Cl`, the Potency entry was “inactive”. For `O=C(NCCc1nnc2ccc(SCC(=O)N3CCOCC3)nn12)c1ccccc1`, the Potency entry is “inactive”. For `CCOC(=O)c1sc(N)c(C#N)c1COC(=O)C1=COCCO1`, the Potency result is “inactive”. Take `COc1ccc(-c2nnc3n2CCCCC3)cc1`: the Potency result is “inactive”.

For `COc1cccc(CN(C)CC2CCCN(CCc3ccc(Cl)cc3)C2)c1OC` (stereo not drawn), the Potency was 5.86 µM (active).

As to `Cc1c(C(=O)NNC(=O)c2ccncc2)oc2ccccc12`, the Potency result was “inactive”. `CC(=O)c1c(C)[nH]c(C(=O)COc2ccc3c(C)cc(=O)oc3c2)c1C`: the Potency result was “inactive”. In the case of `Cc1ccc(-c2csc3nnc(SCC(=O)NCc4ccco4)n23)cc1`, the Potency was 9.28 µM (active). On to `CCc1ccc2c(c1)cc(CN(C(=S)Nc1ccccc1Cl)C1CC1)c1nnnn12`, for which the Potency is 6.57 µM (active). Take `CCN(CCn1cccn1)Cc1cn[nH]c1-c1ccc(OC)cc1F`: the Potency result was “inactive”. In the case of `NC(=O)CSc1nnc(NC(=O)c2ccc(Br)o2)s1`, the Potency result is “inactive”. On to `CC1=C(C(=O)OC2CCCCC2)C(c2ccccc2F)NC(=O)N1` (stereo not drawn), for which the Potency result was “inactive”.

Turning to `CN=C1S/C(=C\c2c(OC)cc(OC)cc2OC)C(=O)N1C`, the Potency entry is “inactive”. Turning to `CCCn1nc(C(=O)Nc2ccc3nc(C)sc3c2)c2ccccc2c1=O`, the Potency result is “inactive”. Take `O=C(CC1N=C2c3ccccc3N=C(SCc3ccccc3Cl)N2C1=O)NCc1ccco1` (stereo not drawn): the Potency is 4.65 µM (active). In the case of `Cc1ccc(O)c(NC(=S)NC(=O)COc2ccc(Br)cc2)c1`, the Potency result is “inactive”. The value for `CCN1CCCC1CNC(=O)c1cc2cc(OC)c(OC)cc2[nH]1` (stereo not drawn) was “inactive”; that for `O=C(CSc1nccc(=O)[nH]1)Nc1ccc(N2CCOCC2)c(Cl)c1` was “inactive”; that for `CCn1c(=O)c(=O)[nH]c2c(=O)oc3ccc(S(=O)(=O)Nc4ccc(OC)cc4)cc3c21` was “inactive”.

Take `Cc1nnc(SCC(=O)N/N=C/c2cn(-c3ccccc3)nc2-c2ccc(F)cc2)n1-c1ccccc1`: the Potency entry is “inactive”. For `N#Cc1cc([N+](=O)[O-])ccc1NCC1CCCO1` (stereo not drawn), the Potency entry was “inactive”. As to `CS(=O)(=O)c1sc2nc(-c3ccccc3)cc(-c3ccccc3)c2c1N`, the Potency is 4.65 µM (active). Take `Cc1ccc(-n2[nH]c(C)c(/C=N/N3C(=O)c4cccc5cccc(c45)C3=O)c2=O)cc1`: the Potency entry was “inactive”. As to `CCCCOc1ccc(N(CC(=O)NCC2CCCO2)C(=O)CCC(=O)Nc2cc(C)ccn2)cc1` (stereo not drawn), the Potency was 9.28 µM (active). The value for `CCN(CC(=O)N1CCCC1)S(=O)(=O)c1ccc(F)cc1` was “inactive”.

Consider `Cc1ccc(C)c(N(CC(=O)NCc2ccco2)C(=O)CCC(=O)Nc2ccccn2)c1`, for which the Potency was 14.7 µM (active). Consider `Cc1cccc(OCC(=O)NCCCNC(=O)c2ccccn2)c1`, for which the Potency result is “inactive”. Take `CC1(NC(=O)CCS(=O)(=O)c2ccc(Cl)cc2)CCS(=O)(=O)C1` (stereo not drawn): the Potency entry is “inactive”. Turning to `COc1ccc(-c2[nH]ncc2/C=N/NC(=O)c2cc(Br)ccc2O)c(OC)c1`, the Potency result is “inactive”. As for `Cc1nn(C)cc1S(=O)(=O)N1CCN(c2ccc(F)cc2)CC1`, the Potency result was “inactive”. As for `Cc1ccc(C2Nc3ccccc3C(=O)N2CCN2CCNC2=O)cc1` (stereo not drawn), the Potency entry was “inactive”.

With `O=C(CN1CCCCCC1)Nc1c(Cl)cc(Cl)cc1Cl`, the Potency result is “inactive”. Take `COc1ccc(-c2c3c(=O)n(C)c(=O)n(C)c3cn2-c2cccc(OC)c2)cc1`: the Potency was 11.7 µM (active).

With `Cc1cc(Nc2ccc(N3CCOCC3)cc2)c2cccc(C)c2n1`, the Potency is 4.15 µM (active).

For the compound `CC(=O)NCCc1ccc(S(=O)(=O)Nc2ccc(C)c(S(=O)(=O)N3CCOCC3)c2)cc1`, the Potency entry is “inactive”.

For the compound `Cc1ccc(S(=O)(=O)N2CCC(C)CC2)cc1C(=O)NCc1ccccn1`, the Potency result was “inactive”. Consider `Cc1ccc(NS(=O)(=O)c2ccc(-c3coc(C)n3)cc2)c(C)c1`, for which the Potency result is “inactive”. With `O=C(OCC(=O)N1CCCC1=O)c1cc(S(=O)(=O)N2CCOCC2)ccc1Cl`, the Potency entry is “inactive”. The value for `Cc1cc2oc(=O)cc(CN3CCN(Cc4ccccc4)CC3)c2cc1C` was “inactive”; that for `COc1cc(NS(=O)(=O)c2ccc(NC(=S)NC(=O)c3ccccc3)cc2)nc(OC)n1` was “inactive”.

Turning to `COc1ccccc1NC(=O)COC(=O)COc1ccccc1F`, the Potency entry was “inactive”.

On to `COCCCn1c2nc3ccccc3nc2c2c(=O)n(Cc3ccc(Cl)cc3)c(C)nc21`, for which the Potency result was “inactive”. With `Cc1cc(C)cc(C(=O)NCCN2CCOCC2)c1`, the Potency entry was “inactive”. On to `COc1cc([N+](=O)[O-])ccc1NC(=O)COC(=O)CCOc1ccc(C)cc1`, for which the Potency result is “inactive”. On to `CCOC(=O)C1CCN(C(=O)COC(=O)C2CCN(S(=O)(=O)c3ccc4c(c3)OCCO4)CC2)CC1`, for which the Potency was 13.1 µM (active). For the compound `COc1ccccc1-n1nnnc1SCC(=O)NC(=O)Cc1ccccc1`, the Potency result is “inactive”.

As for `CN1c2ccccc2-c2nc3ccccc3n2C1c1ccco1` (stereo not drawn), the Potency was 11.7 µM (active). The value for `CC(Sc1nnc(CNC(=O)c2ccccc2F)n1C)C(=O)Nc1nccs1` (stereo not drawn) was “inactive”; that for `C/C(=N\NC(=S)NC(C)C)c1ccc(C(C)(C)C)cc1` was “inactive”. As for `Oc1ccc(N=Nc2nccs2)c(O)c1`, the Potency is 9.28 µM (active). Turning to `COc1ccccc1-n1c(SCC(=O)Nc2cccc(C(=O)O)c2)nnc1-c1ccccc1O`, the Potency entry was “inactive”.

Regarding `COc1ccc(CNC(=O)C(NS(=O)(=O)c2cccc3nsnc23)C(C)C)cc1` (stereo not drawn), the Potency result is “inactive”. The value for `O=[N+]([O-])c1ccccc1S(=O)(=O)Nc1cccc2cccnc12` was 2.33 µM (active). `COc1cc(-c2n[nH]c(=S)n2Cc2ccccc2)cc(OC)c1OC`: the Potency result is “inactive”.

As to `Cc1ccccc1Nc1nnc(C)c(=O)[nH]1`, the Potency entry was “inactive”. Take `Nc1cc(=O)nc(SCc2ccccc2)n1Cc1ccco1`: the Potency entry was “inactive”. Turning to `O=C(CN1C2=NCCN2c2ccccc21)c1cccs1`, the Potency result is “inactive”.
